These results are taken from the supplement of paper PMC6555819.

The test system of one assay is THRa:RXRa (NR concentration 90 nM, RXRa partner concentration 90 nM). The assay is described as follows: PBM binding z-score (relative to random genomic background probes); higher = stronger binding; sequences stand for … in GC…GCGATTGACAGCGTAGAATGAAGG
In short, it runs like this:
(§1)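 On custom Agilent 4×180K arrays, double-stranded probes with 34-nt variable regions carried direct-repeat seeds, single-nucleotide variants, half-site ablations or random human genomic background. Ligand-free nuclear receptor dimers were applied for 1 h, and binding was read with antibodies against each partner (one per run). Binding z-scores come from regression-normalized fluorescence, with the random background probes as reference.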
In the case of CCTGCTAGGTCATGGGCAGCTAATCTACAGTATG, the PBM binding z-score is 2.89.
The same measure, in the same setting: for GCGACTGGGGCATCAGCAGGTTACCAGAACTTAA the value was 0.858; for TTACCAAGGTGAGGGTCGTTGATCCCTCTGTAGA, 1.8.
With ATATGTAGGTTATCGGGTCATTGAGTTTGCGCAT, the PBM binding z-score amounted to 3.42.
The same measure, in the same setting: to ATCTGTAGGTAAAGTTCAGTGAAAGATCGATAGA belongs 0.595; to TCTCGGAGGACACGAAGGTCACAGCTTTCCAGAG, 3.86; to CCTACTCGGCCAAGGTCATTGATCAGTCAAAGCA, 3.36.
The sequence CCTACTGGGCCATCAAGTCATTGATATCAACGTT gave a PBM binding z-score of -0.116.
Still for that read-out and setting: to ACTAGCAGGCCAATGGTCACTCAAGATTAGTCCG belongs -0.312; to AGTCACAGTTCAGGACGAGGTAACGTAAAGCACG, 3.34.
Still for that read-out and setting: to TCATATAGGTAAATCCTAGGTGAAAGTCCGATCT belongs 1.96; to TCTTGTAGATCCATAGAGGTTAAGAAAGTGCGCT, 1.07.
On the same count and under the same terms, to CGTTCAAGGTCAGAGAGGTCAGTGAATGCCGAGT belongs 4.37; to TGACCAAGGTGAAAGGTCGTTGATGCACGCCTTG, 3.35; to CGTCCAAGGTTAGAGAGGTCAGTGAATGCCGAGT, 3.22.
The sequence ACTAGTTGGTCAGCTGACGTCACACACAATTCGG came in with a PBM binding z-score of 0.178.
For the sequence GCTGCTAGGTCAACTGTTGGTCAGCTAAAGCTCG, the PBM binding z-score was determined as 2.84.
On the same count and under the same terms, to TCTAGTTGGTCCCGGAGGTCACACACGACGGGTA belongs 3.59.
In turn, ACGAGCAGGCCAAGGGTCACTCAAGATTAGTCCG yielded a PBM binding z-score of 2.69.
Take GCTGCTAGGTCACCTGATGGTCAGCTAAAGCTCG: the PBM binding z-score is 3.
In the case of GATACAGGGTAAAGGCCAGAGTACGCGTATTGAT, the PBM binding z-score came out at 0.316.
ATATGTAGGTTAAGGGTCATTTAGGTTGGTTCGC registered a PBM binding z-score of 3.72.
On the same count and under the same terms, for CAAACTAGGTCAAGAGGTCAACGTCCGCTTCCCG the value was 4.5.
Still for that read-out and setting: for CCTCACGGGTCACTCCAGGTTATAGCATCGGAGT the value was 4.79.
For CGTCAAAGTTCAAGGTAACCTAACAGAAAGCAGC, the PBM binding z-score is 3.19.
As to TCTATTGGTTGAAGGGCAACCGACGAGTCCGTTT, the PBM binding z-score was determined as 0.279.
Still for that read-out and setting: for TCGATTAGGTTAGTCGGGGCATTCAGCCAACATA the value was 1.4.
Same read-out and setting: for AGAATGAGGTTATTAAGGTCAGGGAATTGCGGTC the value was 4.71; for CAAACTAGGTCACCGGAAGGTCCAAGTCCGCATG, 3.59.
On the same count and under the same terms, to TCTACTAGGTCAGTTGGTCAGCTAACGAGCTGCC belongs 1.28.
As to CTACCAAGGTTAACAAGGTCGTTGATTACTATTC, the PBM binding z-score was 3.39.
CCTACTGGGCCATTCAGAGGTCATTGGTCATATG came in with a PBM binding z-score of 3.14.
CGTCCTAGGTCAGCAGGTCAGTGAAAGCGACGTG returned a PBM binding z-score of 2.88.
Consider AGAACGAGGGCACGCGGAGTTGATAGCAGAGTAG, for which the PBM binding z-score was 1.82.
Consider TAGCCTAGGTCATGCGGGCCAGTTTAGTGTCGGC, for which the PBM binding z-score came to 3.02.
Turning to CGAACGAGGGCATGAGTTGGTAGCAAATGCCGAT, the PBM binding z-score is 1.03.
On the same count and under the same terms, to CCTACTGGCCCAAAAAGGTCATTGATGCCGATAA belongs 3.39.
Sequence ACTAGTTGGTCGGCTGAGGTCACACACAATTCGG showed a PBM binding z-score of 4.77.
Still for that read-out and setting: for TCTTGTAGATCAACAGGAGGTTATGAAAGATCGA the value was 0.76; for TCATATAGGTAATACAAGTGAAAGTCGGCATCTA, 0.601.

The next assay relates to THRa homodimer (NR concentration 90 nM). Described as above. In short, it runs like this: as §1
CCTGCTAGGTCATGGGCAGCTAATCTACAGTATG returned a PBM binding z-score of 0.639.
Same read-out and setting: to GCGACTGGGGCATCAGCAGGTTACCAGAACTTAA belongs -0.159; to TTACCAAGGTGAGGGTCGTTGATCCCTCTGTAGA, 0.423.
Sequence ATATGTAGGTTATCGGGTCATTGAGTTTGCGCAT yielded a PBM binding z-score of 2.76.
ATCTGTAGGTAAAGTTCAGTGAAAGATCGATAGA showed a PBM binding z-score of -0.247.
The sequence TCTCGGAGGACACGAAGGTCACAGCTTTCCAGAG returned a PBM binding z-score of 1.77.
In turn, CCTACTCGGCCAAGGTCATTGATCAGTCAAAGCA came in with a PBM binding z-score of 2.98.
Regarding CCTACTGGGCCATCAAGTCATTGATATCAACGTT, the PBM binding z-score was -0.0575.
For the sequence ACTAGCAGGCCAATGGTCACTCAAGATTAGTCCG, the PBM binding z-score is -0.672.
Same read-out and setting: for AGTCACAGTTCAGGACGAGGTAACGTAAAGCACG the value was 1.84; for TCATATAGGTAAATCCTAGGTGAAAGTCCGATCT, 0.368.
For TCTTGTAGATCCATAGAGGTTAAGAAAGTGCGCT, the PBM binding z-score is -0.276.
In turn, CGTTCAAGGTCAGAGAGGTCAGTGAATGCCGAGT had a PBM binding z-score of 3.21.
The same measure, in the same setting: for TGACCAAGGTGAAAGGTCGTTGATGCACGCCTTG the value was 0.487.
The same measure, in the same setting: to CGTCCAAGGTTAGAGAGGTCAGTGAATGCCGAGT belongs 1.3; to ACTAGTTGGTCAGCTGACGTCACACACAATTCGG, 0.155; to GCTGCTAGGTCAACTGTTGGTCAGCTAAAGCTCG, 0.983.
The same measure, in the same setting: to TCTAGTTGGTCCCGGAGGTCACACACGACGGGTA belongs 3.02; to ACGAGCAGGCCAAGGGTCACTCAAGATTAGTCCG, 0.262.
The sequence GCTGCTAGGTCACCTGATGGTCAGCTAAAGCTCG came in with a PBM binding z-score of 1.57.
The sequence GATACAGGGTAAAGGCCAGAGTACGCGTATTGAT registered a PBM binding z-score of -0.482.
Same read-out and setting: to ATATGTAGGTTAAGGGTCATTTAGGTTGGTTCGC belongs 1.76; to CAAACTAGGTCAAGAGGTCAACGTCCGCTTCCCG, 2.96; to CCTCACGGGTCACTCCAGGTTATAGCATCGGAGT, 0.721.
The sequence CGTCAAAGTTCAAGGTAACCTAACAGAAAGCAGC gave a PBM binding z-score of 1.38.
For the sequence TCTATTGGTTGAAGGGCAACCGACGAGTCCGTTT, the PBM binding z-score worked out at 0.101.
The sequence TCGATTAGGTTAGTCGGGGCATTCAGCCAACATA had a PBM binding z-score of 0.446.
Turning to AGAATGAGGTTATTAAGGTCAGGGAATTGCGGTC, the PBM binding z-score was 5.16.
Sequence CAAACTAGGTCACCGGAAGGTCCAAGTCCGCATG had a PBM binding z-score of 2.3.
Turning to TCTACTAGGTCAGTTGGTCAGCTAACGAGCTGCC, the PBM binding z-score came out at 0.622.
For CTACCAAGGTTAACAAGGTCGTTGATTACTATTC, the PBM binding z-score turned out to be 1.93.
The same measure, in the same setting: for CCTACTGGGCCATTCAGAGGTCATTGGTCATATG the value was 1.34.
In turn, CGTCCTAGGTCAGCAGGTCAGTGAAAGCGACGTG yielded a PBM binding z-score of 1.1.
The sequence AGAACGAGGGCACGCGGAGTTGATAGCAGAGTAG showed a PBM binding z-score of -0.0223.
The same measure, in the same setting: for TAGCCTAGGTCATGCGGGCCAGTTTAGTGTCGGC the value was 1.07; for CGAACGAGGGCATGAGTTGGTAGCAAATGCCGAT, -0.283; for CCTACTGGCCCAAAAAGGTCATTGATGCCGATAA, 1.13.
In the case of ACTAGTTGGTCGGCTGAGGTCACACACAATTCGG, the PBM binding z-score was 5.24.
Still for that read-out and setting: to TCTTGTAGATCAACAGGAGGTTATGAAAGATCGA belongs -0.681; to TCATATAGGTAATACAAGTGAAAGTCGGCATCTA, 0.0151.
